Measured values published in PubChem BioAssay (Tox21).
Inconclusive results are not listed. The source made the active and inactive calls. Unless noted, the call rests on the fitted dose curve; in most records, active means well fitted curve in the direction sought with a large enough effect in the repeat runs; inconclusive means weak or mixed curves; inactive means no such curve, though single readings can be large; an effect the other way counts as inactive or inconclusive.

How the values were obtained:
[1] = tested on: thyroid hormone receptor (rat, GH3 cells); experiment: qHTS assay to identify small molecule agonists of the thyroid receptor (TR) signaling pathway (AID 743066; calls by dose curve)
[2] = biological target: Estrogen receptor (Homo sapiens) (UniProt P03372); experiment: qHTS assay to identify small molecule antagonists of the estrogen receptor alpha (ER-alpha) signaling pathway (AID 743069; active means well fitted curve in the direction sought with a large enough effect in the signal ratio in the repeat runs, not every such curve was filed as active; the % refers to the signal ratio)
In short: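 A 17beta-estradiol challenge was applied right after compound transfer to ER-alpha-UAS-bla HEK293 cells previously kept in charcoal-stripped serum. Plates stood 18 hr at 37C and 5% CO2; fluorescence was read following 2 hr FRET substrate loading at room temperature.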

[3] = qHTS assay to identify small molecule antagonists of the estrogen receptor alpha (ER-alpha) signaling pathway - cell viability counter screen (AID 743074; calls by dose curve;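 further: HEK293 cells carrying ER-alpha-UAS-bla reporter stimulated with 17beta-estradiol; nearly all actives have a fitted effect of over 45% in size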)
[4] = biological target: Estrogen receptor (Homo sapiens) (UniProt P03372); experiment: qHTS assay to identify small molecule agonists of the estrogen receptor alpha (ER-alpha) signaling pathway (AID 743075; calls by dose curve;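 further: HEK293 GripTite cells with ER-alpha and UAS-driven beta-lactamase reporter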)
[5] = biological target: Estrogen receptor (Homo sapiens) (UniProt P03372); experiment: qHTS assay to identify small molecule agonists of the estrogen receptor alpha (ER-alpha) signaling pathway using the BG1 cell line (AID 743079); further: nearly all actives have a fitted effect of over 20% in size
[6] = qHTS assay to identify small molecule antagonists of the estrogen receptor alpha (ER-alpha) signaling pathway using the BG1 cell line (AID 743080; calls by dose curve;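 further: BG1 cells stimulated with 17beta-estradiol alongside compound; series mostly up to about 70 µM; nearly all actives have a fitted effect of over 25% in size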)
In short: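 Seeding, 24 h rest, compound transfer from DMSO, 17beta-estradiol addition, 21.5 h incubation, CellTiter-Fluor (30 min, 37 C), then ONE-Glo (30 min, room temperature): this sequence was run on BG1-Luc-4E2 reporter cells.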

[7] = qHTS assay to identify small molecule antagonists of the estrogen receptor alpha (ER-alpha) signaling pathway using the BG1 cell line - cell viability counter screen (AID 743081);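 further: compound given together with 17beta-estradiol as the ER stimulus; nearly all actives have a fitted effect of over 45% in size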; further: potency means the concentration at half of the fitted maximal effect
Aromatase (Homo sapiens) = Aromatase (Homo sapiens) (UniProt P11511); experiment: qHTS assay to identify aromatase inhibitors (AID 743083); further: series mostly up to about 70 µM; nearly all actives have a fitted effect of over 55% in size
[8] = qHTS assay to identify aromatase inhibitors - cell viability counter screen (AID 743084);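 further: cells stimulated with testosterone during compound exposure; nearly all actives have a fitted effect of over 55% in size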; further: potency means the concentration at half of the fitted maximal effect
[9] = biological target: Aryl hydrocarbon receptor (Homo sapiens) (UniProt P35869); experiment: qHTS assay to identify small molecule that activate the aryl hydrocarbon receptor (AhR) signaling pathway (AID 743085);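 further: HG2L7.5c1 human HepG2 liver cells with stably integrated DRE-driven firefly reporter; series mostly up to about 70 µM; nearly all actives have a fitted effect of over 15% in size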
In short: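 Stably transfected human liver carcinoma cells (HG2L7.5c1; 20 DRE-firefly luciferase) were incubated 5 h, dosed, and kept 24 h at 37C. Agonism was scored from increased luciferase luminescence.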

[10] = qHTS assay to identify small molecule antagonists of the peroxisome proliferator-activated receptor gamma (PPARg) signaling pathway - cell viability counter screen (AID 743194); further: nearly all actives have a fitted effect of over 55% in size
In short: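 PPARg-UAS-bla HEK293H cells were plated, rested 5 h at 37 C, then treated with compounds plus rosiglitazone (50 nM final) for 17 h at 37 C; viability was then read by CellTiter-Glo luminescence after 30 min at room temperature.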

[11] = qHTS assay for small molecule agonists of the antioxidant response element (ARE) signaling pathway (AID 743202; active means well fitted activation curve with a large enough effect in the signal ratio in the repeat runs, not every such curve was filed as active; the % refers to the signal ratio; further: potency means the concentration at half of the fitted maximal effect)
In short: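 Following a 16 h, 37 C exposure of reporter HepG2 cells (ARE-driven beta-lactamase, 2,000 cells/well) to compounds, FRET substrate was applied for 2 h at room temperature and fluorescence intensity recorded.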

[12] = qHTS assay for small molecule agonists of the antioxidant response element (ARE) signaling pathway - cell viability counter screen (AID 743203; calls by dose curve; further: nearly all actives have a fitted effect of over 55% in size)
In short: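 Luminescence read-out (CellTiter-Glo, 30 min at room temperature) measured cell viability in the same wells as the ARE beta-lactamase reporter. HepG2 ARE-bla cells were treated with compounds for 16 hrs at 37C/5% CO2.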

[13] = qHTS assay for small molecule activators of the heat shock response signaling pathway - cell viability counter screen (AID 743209); further: nearly all actives have a fitted effect of over 50% in size
In short: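 HSE-bla HeLa; 1500 cells/well; overnight 37 C, 5% CO2; compound 5 h 37 C; LiveBLAzer B/G substrate 2.5 h RT; CellTiter-Glo 30 min RT; luminescence.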

[14] = qHTS assay for small molecule activators of the heat shock response signaling pathway (AID 743210; active means well fitted activation curve with a large enough effect in the signal ratio in the repeat runs, with a control signal flat, not every such curve was filed as active; the % refers to the signal ratio; further: series mostly up to about 63 µM)
In short: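 Heat shock element–beta-lactamase HeLa reporter cells; qHTS with compounds for 5 h at 37 C; detection by FRET substrate fluorescence after 2.5 h at RT.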

[15] = qHTS assay to identify small molecule agonists of the peroxisome proliferator-activated receptor delta (PPARd) signaling pathway - cell viability counter screen (AID 743211); further: nearly all actives have a fitted effect of over 55% in size
In short: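 In the same wells used for beta-lactamase reporter measurement, cytotoxicity is scored by CellTiter-Glo. HEK293H PPARd-bla cells receive compound for 17 h at 37C following a 5 h settling period.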

[16] = biological target: Peroxisome proliferator-activated receptor delta (Homo sapiens) (UniProt Q03181); experiment: qHTS assay to identify small molecule agonists of the peroxisome proliferator-activated receptor delta (PPARd) signaling pathway (AID 743212; calls by dose curve; further: potency means the concentration at half of the fitted maximal effect)
In short: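 Beta-lactamase reporter read by fluorescence (LiveBLAzer B/G FRET, 2 h, room temperature). Test agents, in DMSO, incubated at 37 C with PPARd-bla HEK293H cells.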

[17] = qHTS assay to identify small molecule that activate the aryl hydrocarbon receptor (AhR) signaling pathway - cell viability counter screen (AID 743086); further: nearly all actives have a fitted effect of over 45% in size; further: potency means the concentration at half of the fitted maximal effect
In short: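 HepG2-AhR-luc (HG2L7.5c1) cells, 4000/well, were preincubated 5 h at 37C, exposed to compound in qHTS format for 24 hr at 37C, then given CellTiter-Fluor for 30 min; viability was read as fluorescence in the reporter wells.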

[18] = biological target: Peroxisome proliferator-activated receptor gamma (Homo sapiens) (UniProt P37231); experiment: qHTS assay to identify small molecule agonists of the peroxisome proliferator-activated receptor gamma (PPARg) signaling pathway (AID 743094; active means well fitted activation curve with a large enough effect in the signal ratio in the repeat runs, not every such curve was filed as active; the % refers to the signal ratio)
In short: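 HEK293H PPARg-bla cells, 5 h settle at 37C/5% CO2; compound (DMSO) 17 h, 37C; B/G FRET substrate 1 h RT; fluorescence intensity read-out. qHTS format.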

[19] = biological target: Peroxisome proliferator-activated receptor gamma (Homo sapiens) (UniProt P37231); experiment: qHTS assay to identify small molecule antagonists of the peroxisome proliferator-activated receptor gamma (PPARg) signaling pathway (AID 743191; calls by dose curve; further: series mostly up to about 63 µM; nearly all actives have a fitted effect of over 30% in size)
In short: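 GeneBLAzer PPARg UAS-bla HEK293H cells carrying a UAS-driven beta-lactamase reporter were plated at 3000 cells/well, preincubated 5 h at 37C, then given compound for 17 h at 37C; LiveBLAzer B/G FRET substrate was read after 1 h at room temperature.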

Measured: Potency

Chain of Peroxisome proliferator-activated receptor delta (Homo sapiens) (Q03181 whole entry, looked up): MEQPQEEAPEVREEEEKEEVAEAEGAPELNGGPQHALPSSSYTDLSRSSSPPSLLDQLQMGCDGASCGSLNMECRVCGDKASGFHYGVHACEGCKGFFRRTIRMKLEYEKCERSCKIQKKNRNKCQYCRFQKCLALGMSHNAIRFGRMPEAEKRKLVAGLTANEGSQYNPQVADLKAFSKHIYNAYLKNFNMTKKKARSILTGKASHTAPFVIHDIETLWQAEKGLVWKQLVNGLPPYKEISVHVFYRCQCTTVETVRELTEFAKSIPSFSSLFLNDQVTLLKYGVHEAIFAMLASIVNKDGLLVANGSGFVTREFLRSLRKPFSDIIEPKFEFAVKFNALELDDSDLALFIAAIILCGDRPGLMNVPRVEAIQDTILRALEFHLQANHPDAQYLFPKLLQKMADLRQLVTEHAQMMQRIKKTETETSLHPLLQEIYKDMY
Chain of Aryl hydrocarbon receptor (Homo sapiens) (P35869 whole entry, looked up): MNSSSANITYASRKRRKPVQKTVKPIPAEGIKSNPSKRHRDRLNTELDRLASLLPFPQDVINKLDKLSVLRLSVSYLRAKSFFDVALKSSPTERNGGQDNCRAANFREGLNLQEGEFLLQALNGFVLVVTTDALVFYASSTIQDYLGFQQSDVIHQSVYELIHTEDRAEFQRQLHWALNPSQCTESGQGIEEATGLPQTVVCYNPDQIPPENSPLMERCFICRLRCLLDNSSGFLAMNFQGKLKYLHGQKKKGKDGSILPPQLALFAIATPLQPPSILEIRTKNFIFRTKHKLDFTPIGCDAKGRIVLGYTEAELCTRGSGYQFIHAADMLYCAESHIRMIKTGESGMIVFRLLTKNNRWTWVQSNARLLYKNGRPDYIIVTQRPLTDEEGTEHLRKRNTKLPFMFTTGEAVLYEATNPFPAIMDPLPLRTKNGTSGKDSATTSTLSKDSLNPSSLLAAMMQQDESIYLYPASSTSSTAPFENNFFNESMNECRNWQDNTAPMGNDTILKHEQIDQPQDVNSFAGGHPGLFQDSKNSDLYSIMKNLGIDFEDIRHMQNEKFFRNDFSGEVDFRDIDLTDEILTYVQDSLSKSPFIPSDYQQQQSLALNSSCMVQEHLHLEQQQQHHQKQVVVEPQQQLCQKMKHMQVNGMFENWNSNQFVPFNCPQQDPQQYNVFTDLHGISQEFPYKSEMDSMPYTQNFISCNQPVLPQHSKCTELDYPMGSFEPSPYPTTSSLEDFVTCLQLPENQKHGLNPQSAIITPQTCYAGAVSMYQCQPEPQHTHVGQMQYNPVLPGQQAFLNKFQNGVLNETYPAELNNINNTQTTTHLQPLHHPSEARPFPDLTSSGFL
Chain of Peroxisome proliferator-activated receptor gamma (Homo sapiens) (P37231 whole entry, looked up): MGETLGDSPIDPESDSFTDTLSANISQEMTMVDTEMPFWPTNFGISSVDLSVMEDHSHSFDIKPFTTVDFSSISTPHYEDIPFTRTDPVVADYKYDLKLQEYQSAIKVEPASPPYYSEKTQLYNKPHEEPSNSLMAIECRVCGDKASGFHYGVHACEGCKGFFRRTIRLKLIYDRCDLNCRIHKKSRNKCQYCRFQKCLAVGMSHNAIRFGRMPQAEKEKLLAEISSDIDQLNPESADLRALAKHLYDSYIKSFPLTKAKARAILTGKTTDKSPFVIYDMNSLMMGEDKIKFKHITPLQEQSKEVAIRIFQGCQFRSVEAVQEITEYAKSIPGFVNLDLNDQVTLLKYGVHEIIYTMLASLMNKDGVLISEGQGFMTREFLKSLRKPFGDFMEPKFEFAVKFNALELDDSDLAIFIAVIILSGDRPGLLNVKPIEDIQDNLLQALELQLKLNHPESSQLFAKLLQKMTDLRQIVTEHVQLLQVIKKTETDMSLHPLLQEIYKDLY
Chain of Aromatase (Homo sapiens) (P11511 whole entry, looked up): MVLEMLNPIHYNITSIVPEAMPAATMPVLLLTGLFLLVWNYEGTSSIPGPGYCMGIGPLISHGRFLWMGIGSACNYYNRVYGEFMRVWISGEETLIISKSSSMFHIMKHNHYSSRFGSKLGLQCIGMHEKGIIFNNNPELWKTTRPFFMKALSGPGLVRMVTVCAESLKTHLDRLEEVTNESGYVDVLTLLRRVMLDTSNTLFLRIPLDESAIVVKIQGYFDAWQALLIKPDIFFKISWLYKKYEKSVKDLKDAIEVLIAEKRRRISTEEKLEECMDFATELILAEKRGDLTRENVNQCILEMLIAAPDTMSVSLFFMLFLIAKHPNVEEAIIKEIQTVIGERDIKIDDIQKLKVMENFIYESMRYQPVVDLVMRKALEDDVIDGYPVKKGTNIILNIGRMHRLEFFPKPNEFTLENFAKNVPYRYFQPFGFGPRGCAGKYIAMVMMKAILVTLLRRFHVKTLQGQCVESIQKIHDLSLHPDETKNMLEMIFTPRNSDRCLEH
Chain of Estrogen receptor (Homo sapiens) (P03372 whole entry, looked up): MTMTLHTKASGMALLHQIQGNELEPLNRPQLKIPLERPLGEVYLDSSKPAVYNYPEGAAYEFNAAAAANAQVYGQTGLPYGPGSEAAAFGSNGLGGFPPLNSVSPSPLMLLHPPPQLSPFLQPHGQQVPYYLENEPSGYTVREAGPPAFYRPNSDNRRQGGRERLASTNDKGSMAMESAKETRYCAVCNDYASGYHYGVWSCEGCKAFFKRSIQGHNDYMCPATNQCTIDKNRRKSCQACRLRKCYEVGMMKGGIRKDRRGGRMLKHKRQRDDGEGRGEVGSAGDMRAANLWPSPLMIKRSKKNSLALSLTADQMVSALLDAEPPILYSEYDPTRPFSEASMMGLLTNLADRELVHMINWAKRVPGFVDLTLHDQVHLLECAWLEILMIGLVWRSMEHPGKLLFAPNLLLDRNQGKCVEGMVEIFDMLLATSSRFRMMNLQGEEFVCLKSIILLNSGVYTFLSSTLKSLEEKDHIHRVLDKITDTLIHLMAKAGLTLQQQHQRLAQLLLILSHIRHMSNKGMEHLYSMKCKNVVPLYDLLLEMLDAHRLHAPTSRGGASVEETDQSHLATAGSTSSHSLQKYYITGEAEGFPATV

CC(C)(C)N
not listed: [17] | [18] | [19]
inactive: all other assays above

CC(C)CC(C)(C)C
not listed: [18] | [19]
inactive: all other assays above

CCCCCCCCCCCCSCCOCCO
not listed: [16] | [17] | [19]
inactive: all other assays above

C1=COCCC1
not listed: [9]
inactive: all other assays above

CC(C)CCCCCOC(=O)CS
not listed: Aromatase (Homo sapiens) | [11] | [15] | [16] | [17]
inactive: all other assays above

O=C1c2ccccc2C(=O)C1c1ccc2cc(S(=O)(=O)O)cc(S(=O)(=O)O)c2n1
active: [7] 52.5 µM | [8] 29.5 µM | [17] 33.1 µM | [11] 5.25 µM
not listed: [15] | [18] | [19]
inactive: all other assays above

Cc1nc(C)c(C)nc1C
not listed: [9] | [10] | [11]
inactive: all other assays above

OCCc1ccncc1
not listed: Aromatase (Homo sapiens) | [15] | [16]
inactive: all other assays above

CC(=O)c1cccnc1
not listed: [9] | [10] | [11] | [14] | [15] | [18] | [19]
inactive: all other assays above

CC(C)(C(=O)O)c1ccc(C(O)CCCN2CCC(C(O)(c3ccccc3)c3ccccc3)CC2)cc1 (centres undefined)
not listed: [7] | Aromatase (Homo sapiens) | [9] | [10] | [11]
inactive: all other assays above

CC1=C(C)C(=O)C(C(CCCCCC(=O)O)c2ccccc2)=C(C)C1=O (centres undefined)
active: [16] 29.8 µM
not listed: [11] | [17] | [18]
inactive: all other assays above

O=C(O)c1cc(C(=O)O)c(C(=O)O)cc1C(=O)O
not listed: [11] | [16] | [18] | [19]
inactive: all other assays above

COc1cc(CNC(=O)CCCC/C=C/C(C)C)ccc1O
active: [11] 47.3 µM
not listed: Aromatase (Homo sapiens) | [16] | [18] | [19]
inactive: all other assays above

CC[C@H](NC(C)C)[C@H](O)c1ccc(O)c2[nH]c(=O)ccc12
not listed: [8] | [18]
inactive: all other assays above

CCCCCC1CCC(=O)O1 (centres undefined)
not listed: [9] | [10]
inactive: all other assays above

C1CCN(CN2CCCCC2)CC1
not listed: [9] | [11]
inactive: all other assays above

COc1cccc([C@H](O)C2CCN(CCc3ccc(F)cc3)CC2)c1OC
not listed: [11] | [12] | [17] | [18]
inactive: all other assays above
